The list is not random: actives were taken first. Their share in the collection is about 2.4%.
POLB inh: qHTS Assay for Inhibitors of DNA Polymerase Beta | Pol beta primer extension/strand displacement, fluorescence kinetic | Potency, µM (top dose mostly 114 µM), for inactives: top-dose activity change, negative = inhibition, actives largely listed as inhibitors | hit rate 1.3% among 340,000 | AID 485314, 2010; note: potency is the fitted concentration of half-maximal effect; % is set by controls: 0 for no effect and ±100 for the full control effect
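Reaction started by 50 nM substrate onto compound-treated Pol beta (10 nM, 15 min preincubation, room temperature); plates read at 0 min and 10 min. Normalized concentration-effect data fitted by four-parameter Hill equation.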
Pol kappa inh-1: qHTS for Inhibitors of Polymerase Kappa; AID 588579, 2011; Potency, µM (highest dose often 107 µM), without a hit: top-dose activity, negative = inhibition, most hits filed as inhibitors; hit rate 0.53% among 400,000; purified Pol kappa, fluorescent DNA synthesis assay, 10 min; DNA polymerase kappa (Homo sapiens), Q9UBT6; note: potency is the fitted concentration of half-maximal effect; % is set by controls: 0 for no effect and ±100 for the full control effect
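50 nM final substrate added after 15 min RT preincubation of 10 nM Pol kappa with compound; fluorescence read at 0 and 10 min.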
POLI inh: qHTS for Inhibitors of Polymerase Iota | DNA polymerase iota (Homo sapiens), Q9UNA4 | Pol iota fluorescent replication assay, 10 min | Potency, µM (highest dose often 115 µM), for the others: at the top dose activity, negative = inhibition, hits mostly inhibitors | hit rate 1% among 390,000 | AID 588590, 2011; note: potency is the fitted concentration of half-maximal effect
Target sequence (Q9UNA4 whole entry, looked up): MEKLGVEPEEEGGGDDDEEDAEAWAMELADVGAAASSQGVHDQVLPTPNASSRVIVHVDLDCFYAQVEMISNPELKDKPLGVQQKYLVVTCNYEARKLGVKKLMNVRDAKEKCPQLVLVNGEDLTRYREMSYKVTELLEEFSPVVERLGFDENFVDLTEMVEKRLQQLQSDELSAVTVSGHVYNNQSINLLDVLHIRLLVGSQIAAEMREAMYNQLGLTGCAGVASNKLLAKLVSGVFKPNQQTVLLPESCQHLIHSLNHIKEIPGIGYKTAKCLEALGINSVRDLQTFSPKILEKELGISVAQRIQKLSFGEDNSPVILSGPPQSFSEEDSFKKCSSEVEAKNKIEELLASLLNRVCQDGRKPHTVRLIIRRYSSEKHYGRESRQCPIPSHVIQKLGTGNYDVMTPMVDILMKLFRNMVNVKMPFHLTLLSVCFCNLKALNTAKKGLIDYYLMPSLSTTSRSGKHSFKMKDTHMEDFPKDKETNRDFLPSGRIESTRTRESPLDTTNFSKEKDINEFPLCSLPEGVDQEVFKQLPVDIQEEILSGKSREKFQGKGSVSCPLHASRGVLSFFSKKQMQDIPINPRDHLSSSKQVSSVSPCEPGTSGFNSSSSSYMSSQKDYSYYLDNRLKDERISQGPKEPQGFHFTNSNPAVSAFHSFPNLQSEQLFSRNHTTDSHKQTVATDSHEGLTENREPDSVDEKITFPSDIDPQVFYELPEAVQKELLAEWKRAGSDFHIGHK
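Fluorescent replication assay read twice, at 0 min and 10 min after adding 50 nM (final) substrate. Enzyme (10 nM) and compounds were first incubated 15 min at room temperature; enzyme-free buffer wells were negative controls.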
FEN1 inh: qHTS Assay for the Inhibitors of Human Flap endonuclease 1 (FEN1) | P39748 | Recombinant FEN1 flap cleavage, fluorescence, 15 min | Potency, µM (titrated, usually from 114 µM), inactives show at the highest dose activity change, negative = inhibition, usual class: inhibitors | hit rate 0.35% among 390,000 | AID 588795, 2011; note: potency is the fitted concentration of half-maximal effect; % is set by controls: 0 for no effect and ±100 for the full control effect; nearly all actives have a fitted effect of over 65% in size
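Nuclease activity of 10 nM FEN1 was measured after 15 min of room-temperature exposure to titrated compounds, by adding 50 nM flap substrate and reading plates at 0 and 15 min.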
WRN inhibitor: qHTS for Inhibitors of WRN Helicase; Bifunctional 3'-5' exonuclease/ATP-dependent helicase WRN (Homo sapiens), Q14191; WRN helicase unwinding, fluorescent forked duplex, kinetic; Potency, µM (doses to about 114 µM), for the others: top-dose activity change, negative = inhibition, usual class: inhibitors; hit rate 0.46% among 360,000; note: potency is the fitted concentration of half-maximal effect; % is set by controls: 0 for no effect and ±100 for the full control effect; nearly all actives have a fitted effect of over 55% in size
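Fluorescence dequenching readout, ex 525 nm/em 598 nm, kinetic mode: forked duplex DNA (100 nM final) with adjacent fluorophore and quencher unwound by WRN (20 nM final) with 2 mM ATP. Compound preincubation 15 min, room temperature.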
Pol eta inh-1: qHTS for Inhibitors of Polymerase Eta. DNA polymerase eta (Homo sapiens), Q9Y253. recombinant Pol eta, fluorescent DNA replication assay. Potency, µM (titrated, usually from 114 µM), for the others: at the top dose activity change, negative = inhibition, hits mostly inhibitors. hit rate 1.2% among 390,000. AID 588591, 2011; note: potency is the fitted concentration of half-maximal effect; % is set by controls: 0 for no effect and ±100 for the full control effect
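Pol eta at 10 nM preincubated with compounds 15 min at room temperature; reaction started with fluorescent substrate (50 nM final) and read kinetically at 0 and 10 min.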
GALK inh confirm: Confirmation Assay for Inhibitors of Human Galactokinase (GALK) | shares compounds with Pol eta inh-1 | purified GALK, Kinase-Glo ATP depletion luminescence | Potency, µM (series often up to 115 µM), without a hit: at the highest dose activity, negative = inhibition, actives largely listed as inhibitors | hit rate 70% among 150 | AID 2015, 2009
Redox cycling: Confirmatory Assay for Inhibitors of Human Galactokinase (GALK): Phenol-HRP redox assay counterscreen | shares compounds with Pol eta inh-1 | Phenol red-HRP H2O2 redox cycling, absorbance 600 nm | Potency, µM (doses to about 115 µM), for the others: top-dose activity change, negative = H2O2 signal, hits mostly inhibitors | hit rate 40% among 150
HEK293 tox: Secondary Assay for Inhibitors of Human Galactokinase (GALK): HEK-293 Cell Viability Assay | hit rate 10% among 170 | Potency, µM (series often up to 46.1 µM), inactives show top-dose activity change, negative = cytotoxicity, actives largely listed as inhibitors | shares compounds with Pol eta inh-1 | HEK-293 viability, ATP luminescence (CellTiter-Glo), 24/48 h; note: potency is the fitted concentration of half-maximal effect; % is set by controls: 0 for no effect and ±100 for the full control effect
Pol kappa inh-2: qHTS for Inhibitors of Polymerase Kappa: Confirmatory Assay for Cherry-picked Compounds; Potency, µM, most hits filed as inhibitors; purified Pol-kappa, fluorescent strand-displacement substrate; shares compounds with Pol eta inh-1; AID 720501, 2013; hit rate 76% among 920; note: potency is the fitted concentration of half-maximal effect
Pol eta inh-2: qHTS for Inhibitors of Polymerase Eta: Confirmatory Assay for Cherry-picked Compounds | shares compounds with Pol eta inh-1 | Pol eta primer extension, TAMRA/BHQ fluorescence, 10 min | Potency, µM, hits mostly inhibitors | hit rate 64% among 2,600 | AID 720502, 2013; note: potency is the fitted concentration of half-maximal effect
Starred values were filed as active, the others as inactive; [ ] = remark or other dose. Calls come from the whole dose curve; as a rule, active = well fitted curve in the direction sought with a large enough effect; inconclusive = small, poorly fitted or top-dose-only effect, or another doubt; inactive = no such curve, though single readings can be large; an effect the other way counts as inactive or inconclusive.

Results for Cc1noc(C)c1S(=O)(=O)Nc1ccc(C(=O)Nc2ccc(OC(F)(F)F)cc2)cc1 ?
POLB inh: 33.5%; Pol kappa inh-1: 3.9%; POLI inh: 11.3%; FEN1 inh: -4.4%; WRN inhibitor: -2.9%[57.1 µM]; Pol eta inh-1: -16.5%; GALK inh confirm: 33.5µM*; Redox cycling: 1.1%; HEK293 tox: inconclusive

What do the screens show for `CCOc1ccc(OC(=O)c2cn(-c3ccc(C)cc3)c(=O)c3ccccc23)cc1`?
POLB inh: -18.9%; Pol kappa inh-1: 0.2%[60.1 µM]; POLI inh: -15.4%; FEN1 inh: -4.8%; Pol eta inh-1: -12.1%

How did Cc1ccc(NC(=O)Cn2c(=O)n(CCC(=O)N3CCc4ccccc4C3)c(=O)c3ccccc32)cc1 do in these assays?
POLB inh: 8.8%; Pol kappa inh-1: 4.1%; POLI inh: -5.4%; FEN1 inh: -8.3%; Pol eta inh-1: -5.4%

Results for N#C/C(=C(/O)c1cc2ccccc2o1)c1nc2ccccc2s1 ?
POLB inh: 34.5%; Pol kappa inh-1: 3.4%; POLI inh: 16.0%; FEN1 inh: -3.3%; WRN inhibitor: -4.7%; Pol eta inh-1: -27.2%; GALK inh confirm: inconclusive; Redox cycling: -2.1%; HEK293 tox: -7.1%

What do the screens show for `CN1CCc2nc3sc(C(=O)c4ccc(F)cc4)c(N)c3cc2C1`?
POLB inh: 12.8%; Pol kappa inh-1: 2.0%; POLI inh: 24.7%; FEN1 inh: 3.8%; Pol eta inh-1: -18.7%

What do the screens show for `O=C1c2cccc3cccc(c23)C(=O)N1Cc1cccnc1`?
POLB inh: -0.6%; Pol kappa inh-1: 0.3%; POLI inh: 109.4%; FEN1 inh: 1.7%; WRN inhibitor: -7.6%; Pol eta inh-1: -15.1%

Results for O=C1CCCC2=C1C1(CCCCC1)N=C(Nc1nc3ccccc3o1)N2 ?
POLB inh: -22.9%; Pol kappa inh-1: -10.1%; POLI inh: 1.0%; FEN1 inh: inconclusive; WRN inhibitor: -7.6%; Pol eta inh-1: -17.2%; GALK inh confirm: 16.8µM*; Redox cycling: -5.4%; HEK293 tox: -1.6%

How did O=C(Cc1nnc(NC(=O)c2ccccc2)s1)N/N=C\c1ccc(O)c(O)c1 do in these assays?
POLB inh: 7.08µM*; Pol kappa inh-1: 3.16µM*; POLI inh: 2.24µM*; FEN1 inh: inconclusive; WRN inhibitor: 17.8µM*; Pol eta inh-1: 3.16µM*; Pol kappa inh-2: 9.47*; Pol eta inh-2: 37.9*

How did CCOC(=O)/C=C(\C)Sc1cc(O)c2ccccc2c1O do in these assays?
POLB inh: 35.5µM*; Pol kappa inh-1: 10.9%; POLI inh: inconclusive; FEN1 inh: inconclusive; WRN inhibitor: -25.6%; Pol eta inh-1: 28.2µM*; GALK inh confirm: 29.8µM*; Redox cycling: 18.8µM*; HEK293 tox: inconclusive

How did O=C(NC1(O)C(=O)c2ccccc2C1=O)c1ccc(C(F)(F)F)cc1 do in these assays?
POLB inh: 34.4%; Pol kappa inh-1: -15.1%; POLI inh: 1.78µM*; FEN1 inh: -4.7%; WRN inhibitor: inconclusive; Pol eta inh-1: 44.7µM*; GALK inh confirm: 18.8µM*; Redox cycling: 10.6µM*; HEK293 tox: -7.2%; Pol eta inh-2: inconclusive

How did COc1cc(/C=C/c2[nH]c(=O)[nH]c(=O)c2[N+](=O)[O-])cc([N+](=O)[O-])c1O do in these assays?
POLB inh: inconclusive; Pol kappa inh-1: -16.0%; POLI inh: inconclusive; FEN1 inh: inconclusive; WRN inhibitor: -12.7%[11.6 µM]; Pol eta inh-1: 22.4µM*; Pol kappa inh-2: inconclusive; Pol eta inh-2: 60.1*

What do the screens show for `Cc1ccc(S(=O)(=O)N2CCCc3cc(NS(=O)(=O)c4cc(F)ccc4F)ccc32)cc1`?
POLB inh: -0.4%; Pol kappa inh-1: -7.5%[60.1 µM]; POLI inh: 5.2%; FEN1 inh: 5.7%; Pol eta inh-1: -25.9%

How did CCc1cccc(NC(=O)CCS(=O)(=O)c2ccc(Br)cc2)c1 do in these assays?
POLB inh: 7.08µM*; Pol kappa inh-1: 0.2%; POLI inh: -1.5%; FEN1 inh: -16.9%; WRN inhibitor: inconclusive; Pol eta inh-1: 25.1µM*; Pol kappa inh-2: 42.3*; Pol eta inh-2: 84.9*

Results for Cc1ccccc1-c1noc(-c2ccc(N3CCC(C)CC3)c([N+](=O)[O-])c2)n1 ?
POLB inh: 0.6%; Pol kappa inh-1: -14.4%; POLI inh: -11.1%; FEN1 inh: -7.1%; Pol eta inh-1: -9.2%

Results for O=C1NC(=S)S/C1=C\c1ccc(SCc2ccccc2)o1 ?
POLB inh: 14.1µM*; Pol kappa inh-1: 25.1µM*; POLI inh: 7.94µM*; FEN1 inh: 79.4µM*; WRN inhibitor: inconclusive; Pol eta inh-1: 17.8µM*; Pol eta inh-2: inconclusive

What do the screens show for `COc1ccc(NC(=O)CCCN2C(=O)/C(=C\c3ccco3)SC2=S)cc1`?
POLB inh: -16.4%; Pol kappa inh-1: -28.1%; POLI inh: inconclusive; FEN1 inh: -3.9%; WRN inhibitor: -12.2%; Pol eta inh-1: inconclusive

Compound activity: PubChem, National Center for Advancing Translational Sciences (NCATS)
